# p53ts 39C kill: kills p53ts cells at the nonpermissive temperature; Potency, µM (top dose mostly 46.1 µM), for the others: at the top dose activity change, negative = cell killing, hits mostly cytotoxic; H1299-p53A138V viability at 39C, ATP luminescence, 24 h; actives 1.5% (n = 130,000); note: % is set by controls: 0 for no effect and ±100 for the full control effect; nearly all actives have a fitted effect of over 55% in size
# p53ts 32C tox: kills p53ts cells at the permissive temperature. H1299-p53A138V at 32C, ATP luminescence viability, 24 h. Potency, µM (top dose mostly 46.1 µM), for inactives: at the highest dose activity change, negative = cytotoxicity, usual class: cytotoxic. actives 0.93% (n = 130,000). AID 924;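 note: 0% = DMSO and -100% = full killing by reference compound; nearly all actives have a fitted effect of over 55% in size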
#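 Cells: H1299 p53ts (A138V), 600/well, pre-incubated 16–30 h at 37C. Cpd up to 46 uM, 24 h, 32C. Readout: ATPlite luminescence, 20 min RT. Normalization: DMSO vs tamoxifen 100 uM. AC50 by Hill equation.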
# IkB signaling: suppresses IkB signaling in ABC-DLBCL reporter cells | ABC-DLBCL IkBa-CBG/CBR dual luciferase ratio, 4 h; response scale: scaled: untreated 0%, proteasome inhibitor 100% | Potency, µM (doses to about 57.1 µM), for the others: at the top dose IkBa stabilization activation | actives 0.04% (n = 110,000) | AID 445; active = well fitted curve in the direction sought with a large enough effect in the signal ratio, not every such curve was filed as active; inconclusive = small, poorly fitted or top-dose-only effect, or a change in a side signal; the % refers to the signal ratio;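 note: the direction sought is a rising ratio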
#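 In this assay, an IκBα–CBG68 fusion accumulates when IKK-driven degradation is blocked; native CBR normalizes for cell number. OCI-Ly3 cells were treated 4 h with compound and doxycycline, then green and red light read after Chroma-Glo addition.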
# Peg3 imprint: inducers of genomic imprint erasure in mouse ES cells. mouse ES Peg3-LacZ reporter, beta-gal luminescence, 40 h. Potency, µM (highest dose often 60.7 µM), for the others: at the top dose activity change, positive = activation, actives largely listed as activators. actives 0.02% (n = 110,000). AID 1948
#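 Readout: BetaGlo luminescence (5 min, room temp) for LacZ from the normally silent maternal Peg3 allele in female Peg3LacZ-Neo ES cells. Cells 300/well, 40 h, 37C, 5% CO2. Data normalized per plate to negative controls.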
# * marks the source's active call; other numbers are inactive results; ? = inconclusive; nt = no result given; ! = repeats disagree; [ ] = another dose, or the depositor's remark. Compounds with a hit are over-represented: about 1.8% of the library has one in this group of screens. Unless noted, calls come from the whole dose curve; as a rule, active = well fitted curve in the direction sought with a large enough effect; inconclusive = small, poorly fitted or top-dose-only effect, or another doubt; inactive = no such curve, though single readings can be large; an effect the other way counts as inactive or inconclusive. Potency is the fitted concentration of half-maximal effect.
SMILES,p53ts 39C kill,p53ts 32C tox,IkB signaling,Peg3 imprint
CCCCN(C)CC(O)Cn1cc(/C=C/C(=O)c2ccc(C)cc2)c2ccccc21 (configuration not stated),16µM*,?,?,-11%[10.9 µM]
CCC(CO)Nc1ncnc2c1cnn2-c1ccc(C)cc1 (configuration not stated),16µM*,?,?,-13%[10.9 µM]
COc1cccc(NC(=O)c2oc3ccccc3c2NC(=O)C(C)(C)C)c1,2%,5%,?,-9%
CCOc1ccc(CNc2cc(C)nc3nc(-c4cccc(C)c4)nn23)cc1OC,7.9µM*,-28%,?,-12%[10.9 µM]
Cc1ccc(C(=O)Nc2nc3ccc(S(C)(=O)=O)cc3s2)o1,13µM*,11µM*,nt,nt
COc1ccccc1NC(=O)Nc1ccc2c(c1)OCCO2,13µM*,10µM*,?,-86%
c1ccc2c(c1)CCN(c1nc3cc4c(cc3s1)OCO4)C2,?,13µM*,?,-78%
N#Cc1c(C(F)(F)F)cc(-c2cccs2)nc1SCC(=O)Nc1cccc(Br)c1,13µM*,-15%,?,-3%[10.9 µM]
O=C(CSc1c2c(nc3cc(Cl)ccc13)CCCC2)N1CCN(c2ccccc2)CC1,25µM*,?,?,-17%[10.9 µM]
CCCCN1C(=O)/C(=C2\SC(N3CCCCC3)=NC2=O)c2ccccc21,16µM*,13µM*,?,-28%
COc1cccc(-n2c(=O)c3sc4ccccc4c3n(CC(=O)Nc3ccccc3OC)c2=O)c1,10µM*,-12%,13%,-8%[10.9 µM]
CCCCN(C)CCCNC(=O)Cn1ncc2c3ccccc3n(Cc3cc(C)ccc3C)c2c1=O,2.5µM*,-6%,0%,27%[10.9 µM]
CCC1(O)CC2CN(CCc3c([nH]c4ccccc34)[C@@](C(=O)OC)(c3cc4c(cc3OC)N(C=O)C3[C@]45CCN4CC=C[C@@](CC)([C@@H](OC(C)=O)[C@]3(O)C(=O)OC)[C@H]45)C2)C1 (some centres not stated),nt,nt,nt,-22%
COc1ccc(O)c(C(=O)CC(=O)c2ccc(F)cc2)c1,6.3µM*,6.3µM*,?,-92%
CCCCN(CCCC)S(=O)(=O)c1ccc(C(=O)Nc2nnc(COC)o2)cc1,10µM*,-13%,-1%,-23%
COc1ccc(Nc2nc3c(S(=O)(=O)c4ccccc4)nnn3c3ccc(Cl)cc23)cc1,10µM*,?,0%,-5%[10.9 µM]
COc1ccc(N(C(=O)COc2ccccc2)C2C=CS(=O)(=O)C2)c(OC)c1 (configuration not stated),3%,-10%,-1%,-1%
CCCC(c1nnnn1CCc1ccccc1)N1CCC(C(N)=O)CC1 (configuration not stated),2%,2%,nt,nt
COc1ccccc1Cc1nc2ccccc2nc1SCC(=O)Nc1ccc2c(c1)OCO2,6%,8%,0%,-1%[10.9 µM]
COc1cccc(-c2cc(C(=O)N3CCN(c4ccc(F)cc4)CC3)no2)c1,8%,-3%,7%,-18%[10.9 µM]
c1ccc2c(c1)Cn1c-2nc2ccccc21,7.9µM*,13µM*,?,-89%
CCn1cc([N+](=O)[O-])c(C(=O)N2N=C(c3ccc4ccccc4c3)CC2c2cc(Br)ccc2O)n1 (configuration not stated),-1%,-8%,nt,nt
OC[C@H]1O[C@@H](n2cnc3c(NCc4ccccc4)ncnc32)[C@H](O)[C@@H]1O,10µM*,6.3µM*,nt,-1%
Cc1nc2ccc(N)cc2s1,17%,-7%,2%,-14%
Cc1ccccc1S(=O)(=O)Cc1ccc(C(=O)N2CCN(c3cccc(C)c3C)CC2)o1,13µM*,?,?,-34%
SMILES,p53ts 39C kill,p53ts 32C tox,IkB signaling,Peg3 imprint
O=C(O)CCC(=O)c1cccc2ccccc12,4%,-9%,-3%,-3%
Cc1ccc(-c2nc3ccccc3[nH]2)s1,13µM*,13µM*,?,-91%
COCCn1c(=O)c(-c2cc(F)cc(F)c2)nc2cnc(N3CCN(C)CC3)nc21,-12%,-3%,-1%[11.4 µM],?
O=C(Nc1nnc(/N=C/c2ccco2)s1)c1ccc(F)cc1,13µM*,10µM*,1%,-40%
COc1ccc(C(=O)Nc2cc(OC)cc(OC)c2)cc1,?,13µM*,?,-85%
COc1ccccc1NC(=O)CSc1nnc(-c2ccc(C)cc2)o1,6.3µM*,7.9µM*,?,-90%
CN(C)c1ccc(C2N(c3cccc(Cl)c3)C(=O)C3CCCN32)cc1 (configuration not stated),4%,2%,0%,-18%
COc1ccc(C2c3c(-c4ccccc4O)n[nH]c3C(=O)N2Cc2ccco2)cc1 (configuration not stated),?,27%,?,-6%[10.9 µM]
CCOc1ccc(NC(=O)CC2C(=O)N(c3ccc(C)cc3)C(=O)N2CCC2=CCCCC2)cc1 (configuration not stated),-9%,-16%,-4%,-5%[10.9 µM]
Cc1ccc(-n2nc3c(N4CCC(C(=O)NC(C)c5ccccc5)CC4)nnc(C)c3c2C)cc1 (configuration not stated),16µM*,?,?,-6%[10.9 µM]
CCOC(=O)c1cccc(NC(=O)CCn2nc(C)c(S(=O)(=O)N3CCCCC3)c2C)c1,-8%,-2%,1%,-5%[10.9 µM]
COc1ccc(/C=C/C(=O)c2cccs2)c(OC)c1,5µM*,16µM*,nt,-25%
CCN(CC)C(=O)CN(c1ccc(F)c(Cl)c1)S(C)(=O)=O,1%,13%,-2%,-6%
CCOc1ccc(CNC(=O)CCc2c(C)nn(-c3ccc(N4CCOCC4)nn3)c2C)cc1,-19%,1%,-2%,-8%[10.9 µM]
CCCN(CCC)CC(O)Cn1cc(/C=C/C(=O)c2ccc(OC)cc2)c2ccccc21 (configuration not stated),10µM*,?,?,-4%[10.9 µM]
COc1ccc(-c2noc(N3CCC(C(=O)N4CCN(c5ccccn5)CC4)CC3)n2)cc1,-27%,?,?,-14%
CC1(C)CC(=O)C(C=NCC2CCNCC2)=C(O)C1,4%,-3%,2%,-13%
COc1ccc(NC(=O)CCS(=O)(=O)c2cc3c(cc2C)NC(=O)CO3)cc1Cl,-4%,15%,?,-14%[10.9 µM]
Nc1nnc(CC(=O)N/N=C\c2cc([N+](=O)[O-])ccc2O)s1,8%,nt,nt,nt
CC1=C(C(=O)Nc2ccc(C)cc2C)C(c2cc(Br)ccc2F)n2ncc(C(=O)Nc3ccc(C)cc3)c2N1 (configuration not stated),13µM*,?,?,-20%[10.9 µM]
O=C(CCCN1Cc2ccccc2C1)c1ccc(F)cc1,2%,-20%,-4%,-10%
Cc1csc2nc(-c3cccc(NC(=O)c4ccccc4F)c3)cn12,6.3µM*,?,?,7%[10.9 µM]
CCCCCCCC/C=C\CCCCCCCC(=O)NCCc1ccc(O)c(O)c1,13µM*,?,59%,-47%
COc1ccc2cc(-c3cn4c(n3)sc3cc(F)ccc34)c(=O)oc2c1,35%,1%,1%,-7%[10.9 µM]
Oc1ccc(Cl)c2cccnc12,-14%,-10%,nt,-2%
Cc1ccc(C2c3c(-c4ccccc4O)n[nH]c3C(=O)N2CCc2ccccc2)cc1 (configuration not stated),32µM*,13µM*,?,-23%[10.9 µM]
CN(C)CCCN1c2ccccc2Sc2ccc(Cl)cc21,10µM*!,?,3%[25.6 µM],-13%
COc1cccc(NC(=O)CSc2nc3ccccc3nc2N2CCOCC2)c1,6%,-8%,?,-9%[10.9 µM]
